# Test results as given in PubChem BioAssay AID1347416 (National Center for Advancing Translational Sciences (NCATS), 2020).
# Among all 4,100 compounds or so, about 1,600 (39%) were called active. Not shown: some 25% with an inconclusive outcome. Calls come from the whole dose curve; as a rule, active = well fitted inhibition curve with a large enough effect; inconclusive = small, poorly fitted or top-dose-only effect; inactive = no such curve, though single readings can be large or run the other way. This is one part of the list.
# Test: qHTS Validation assay for Inhibitors of Plasmodium falciparum Dd2 growth in vitro; note: nearly all actives have a fitted effect of over 70% in size
# Settings: P. falciparum Dd2 in RBCs, SYBR Green growth, 72 h; series mostly up to 28.7 µM; activity change, negative = inhibition: at the top concentration
# Summary of the method: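 P. falciparum Dd2-infected red blood cells (2.5% hematocrit, 0.3% parasitemia) grown 72 h at 37 °C under 5% O2 with compounds in a titration, 29 uM to 0.5 nM final. Growth read as SYBR Green-1 fluorescence after ~16 h lysis; artesunate 300 nM as positive control.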
# % is set by controls: 0 for no effect and ±100 for the full control effect; potency is the fitted concentration of half-maximal effect.
SMILES,Potency,"activity change, negative = inhibition"
CC(C)c1ccccc1OCC(O)CN(CC(O)COc1cccc2ccccc12)C(C)C (centres undefined),2.37 µM (active),
O=C(c1cccs1)N1CCC(n2cc(-c3nc(-c4ccccc4)no3)nn2)CC1,,-8.44% (inactive)
CCOC(=O)C1CCN(C(=O)c2c(C)oc3c2C(=O)c2ccccc2C3=O)CC1,0.531 µM (active),
CCC(C)NC(=O)C1CCC(CNS(=O)(=O)c2cccc3nsnc23)CC1 (centres undefined),,27.7% (inactive)
COc1ccccc1C(=O)NCc1nnc2c(-c3nc(C4CC4)no3)cccn12,,-6.9% (inactive)
Cc1cc2c(c3oc(=O)c4ccccc4c13)CN(Cc1ccc(F)cc1)CO2,2.66 µM (active),
COC[C@@H]1CN(C(=O)c2cccc(OC(F)(F)F)c2)C[C@H]1C(N)=O,,2.91% (inactive)
CN(C)[C@H]1CCCCN(C(=O)CCc2ccc(-c3ccc(Cl)cc3)[nH]2)C1,,-7.6% (inactive)
COc1cc(NC(=O)c2cc3c(Cl)nc4ccccc4c3s2)cc(OC)c1OC,4.73 µM (active),
N#Cc1cccc(C(=O)N2CCCN(Cc3ccncc3)C(c3ccccc3)CC(=O)NCC2)c1 (centres undefined),7.5 µM (active),
COc1ccc(-n2nc3n(c2=O)CCN(C(=O)c2ccc(Cl)cc2)C3)cc1,,-20.5% (inactive)
CCOC(=O)c1c(C)[nH]c(C(=O)OCc2c(C)noc2C)c1C,,13.1% (inactive)
CN(C)CCNC(=O)c1ccc2c(c1)N(Cc1c(F)cccc1Cl)C(=O)c1ccccc1S2,2.11 µM (active),
COc1cccc(CCC(=O)NC2CCN(C(=O)c3cc4c(=O)[nH]c(C)cn4n3)CC2)c1,,-16.4% (inactive)
CCc1c(C)c(C#N)c2nc3ccccc3n2c1NCC1CCCO1 (centres undefined),2.99 µM (active),
Cc1ccc(C)c(-c2cc3c(=O)n(CCNC(=O)c4ccncc4)ccn3n2)c1,,0.395% (inactive)
O=C(CNC1=NCCC1)c1ccc2c(c1)OCCO2,,19.9% (inactive)
COc1ccc(C(=O)N2CCC[C@H]2c2nc(-c3ccccc3Cl)no2)cc1OC,,4.37% (inactive)
Cc1ccc2oc(-c3cccc(NC(=O)c4cccc5c(Cl)cccc45)c3)nc2c1,,31.7% (inactive)
O=C(OCc1ccccc1)N1CCC2(CC1)C(=NC1CCCCC1)NC(=O)N2c1cccnc1,,2.65% (inactive)
O=C(Cc1ccccc1O)NCc1cccnc1Oc1ccc(F)cc1F,,-1.86% (inactive)
COc1cccc(Nc2ccc3c(n2)C(C)(C(=O)NCC2CC2)CN(C)C3)c1 (centres undefined),12.2 µM (active),
CC(C)c1cccc(NC(=O)C2CCN(C(=O)c3ncn4c3COC(c3ccccc3)C4)CC2)c1 (centres undefined),,1.07% (inactive)
NCC(=O)N1CCC(n2nccc2NC(=O)c2ccc3c(c2)OCO3)CC1,,37.3% (inactive)

SMILES,Potency,"activity change, negative = inhibition"
Cc1cccc(-c2ccc3c(c2)C(=O)N2C[C@H](O)C[C@H]2C(=O)N3)c1C,,43.2% [at 43.1 µM] (inactive)
COc1ccc(-c2cc(-c3cccc(NC(C)=O)c3)cn3cncc23)cn1,21.7 µM (active),
CC1Cn2c(nnc2-c2cc3ccccc3cc2O)S1 (centres undefined),4.73 µM (active),
COc1cccc(CN2CCC3(CC2)OC(=O)N(Cc2ccccc2)C3(C)c2ccccc2)c1 (centres undefined),15 µM (active),
COc1ccccc1NC(=O)Cn1c(=O)n(CCC(=O)NCC2CCCO2)c(=O)c2cc(OC)c(OC)cc21 (centres undefined),,-20.6% (inactive)
Cc1ncoc1C(=O)N1CCCCCC1c1nnc(-c2ccccc2)o1 (centres undefined),,-8.53% (inactive)
COc1cccc(CN(C)C(=O)CCc2nnc(-c3ccsc3)o2)c1,,23.3% (inactive)
COc1ccc(C(=O)N2CCCC(O)(CN3CCCC3)C2)cc1Cl (centres undefined),,-13.3% (inactive)
CC1CCCN(Cc2c(O)ccc3c(=O)c(Oc4ccc(C(C)(C)C)cc4)c(C(F)(F)F)oc23)C1 (centres undefined),0.299 µM (active),
CC(=O)N1CCCN(C(=O)c2c[nH]c3ncccc23)CC1,,39.5% [at 43.1 µM] (inactive)
O=C(CC[C@@H]1CNC(=O)[C@@H]2C[C@H](NC(=O)Nc3cccc(Cl)c3)CN12)NCc1cccnc1,,18.7% (inactive)
COc1ccc(NC(=O)Cn2cccc2-c2nc(-c3ccc(OC)c(F)c3)no2)cc1,4.73 µM (active),
CC(C)c1noc(-c2cccn3c(CNC(=O)c4cc(F)ccc4Cl)nnc23)n1,,5.47% (inactive)
CN(C)C[C@H]1C[C@@H](CO)CN(C(=O)c2ccccc2OC(F)(F)C(F)F)C1,,26.4% (inactive)
CN1Cc2ccc(Nc3ccccc3)nc2C(C)(C(=O)NCc2ccc3c(c2)OCO3)C1 (centres undefined),13.7 µM (active),
CCN(C(=O)c1cc2cc(Br)cc(OC)c2oc1=O)c1ccccc1,,4.88% (inactive)
CC(=O)Nc1cccc(OCc2nnc(C(=O)N3CCC[C@@H]3C(c3ccccc3)c3ccccc3)n2-c2ccccc2)c1,10.6 µM (active),
CCCCOc1ccc(NC2=NC3(CCCCC3)N=C(N)N2)cc1,8.41 µM (active),
CCOC(=O)c1c(NC(=O)c2ccccc2)sc2c(O)c(CN(CC)CC)ccc12,0.15 µM (active),
Cc1ccc(C(=O)N2CCCn3cc(-c4cccc(C#N)c4)nc32)cc1,,-7.37% (inactive)
CC(=O)c1c(C)[nH]c(C(=O)COc2ccc3ccc(=O)oc3c2)c1C,,-18% (inactive)
COc1ccc(-n2cc(CNCCCn3ccnc3)c(-c3ccccc3Cl)n2)cc1,3.35 µM (active),
O=c1cc(-c2ccccc2)[nH]c2ccc(F)cc12,5.96 µM (active),
COc1ccc(CC(=O)N[C@@H]2CN(c3ccccn3)C[C@H]2CN(C)C)cc1,,-20.3% (inactive)

SMILES,Potency,"activity change, negative = inhibition"
CCCn1c(C)cnc1CC1CCN(S(=O)(=O)c2ccc3c(c2)CCC3)C1 (centres undefined),9.44 µM (active),
Cc1ccccc1Nc1nnc(SCc2cc(=O)n3ccsc3n2)s1,,4.3% (inactive)
CC(NC(=O)Cn1c(-c2cccs2)cc2cc(F)ccc21)c1ccccc1 (centres undefined),2.66 µM (active),
c1ccc(CCNc2nc(-c3ccccn3)nc3ccccc23)cc1,4.73 µM (active),
COc1ccccc1C(=O)N[C@H]1[C@H](O)[C@H](O)C[C@@H]1c1cccnc1,,12.8% [at 43.1 µM] (inactive)
CCc1nn2cc(C(=O)c3cc(C)ccc3O)cnc2c1-c1ccc(F)cc1,9.44 µM (active),
COc1ccc(C(=O)c2nccc3cc(OC)c(OC)cc23)cc1OC,,8.83% (inactive)
Cn1c(-n2cccc2)c(-c2c(-c3ccc(F)cc3)[nH]c3c2c(=O)n(C)c(=O)n3C)c(=O)n(C)c1=O,,45.5% (inactive)
Cn1c(=S)[nH]c2sc3c(c2c1=O)CCC(C(C)(C)C)C3 (centres undefined),5.31 µM (active),
CNC(=O)[C@@H]1C[C@H](n2cc(CN(C)C(=O)NCC3CCCCC3)nn2)CN1,,63.7% (inactive)
CCCOC(=O)c1c(NC(=O)C(C)Sc2nc(-c3ccccc3)cc(C(F)(F)F)n2)sc(C(=O)N(C)C)c1C (centres undefined),1.68 µM (active),
Cc1ccc(C2Cn3cnc(C(=O)N4CCC(C(=O)NCc5ccco5)CC4)c3CO2)cc1 (centres undefined),,-7.92% (inactive)
CCOc1ccccc1NC(=O)Cn1c(-c2ccccc2)nc(C)cc1=O,,-19.7% (inactive)
O=S(=O)(c1cccc(F)c1)N1CCC2(CC1)CC(Cc1nc(C3CC3)no1)CCO2 (centres undefined),,-3.18% (inactive)
O=C(Nc1ccc(Cl)cc1)c1cc2c(-c3ccccc3)nn(-c3ccccc3)c2s1,2.37 µM (active),
CCOC(=O)N1CCN(c2nc3ccccn3c(=O)c2C=O)CC1,,-3.78% (inactive)
CCOC(=O)c1c(CN2CCN(c3ccccc3)CC2)oc2cc(Br)c(O)cc12,1.88 µM (active),
Cc1ccc(C(=O)N2CCc3nc4cc(-c5ccccc5)[nH]n4c(=O)c3C2)cn1,,-4.34% (inactive)
COCCN1CCNc2nc(CNCc3cnccn3)n(Cc3ccccc3)c2C1=O,,0% [at 43.1 µM] (inactive)
CCOC(=O)c1c(NC(=O)/C=C/c2ccc(OCC)cc2)sc2c1CCC2,,1.45% (inactive)
COc1ccc2c(c1)OC(C)(C)C(c1ccccc1)C2c1ccc(OCCN2CCCC2)cc1 (centres undefined),6.68 µM (active),
Cc1cc(C)c2oc(=O)cc(CN3CCCCC3)c2c1,13.3 µM (active),
c1ccc2sc(Sc3ncnc4sccc34)nc2c1,0.944 µM (active),
COc1cc(O)c(C(CCN2CCN(c3ccccc3)CC2)c2ccc3c(c2)OCO3)c(OC)c1 (centres undefined),0.842 µM (active),

SMILES,Potency,"activity change, negative = inhibition"
COc1cc(Cc2cnc(N)nc2N)cc(OC)c1OC,,-3.03% (inactive)
CNC(=O)c1[nH]nc2c1CCc1cc(OC)ccc1-2,,-19.9% (inactive)
CN(C)C[C@@H]1CN(c2ccncn2)C[C@H]1NC(=O)c1cnco1,,16.3% (inactive)
CS(=O)(=O)c1ccc(-c2cnc([C@@H]3COCCN3Cc3ccccc3)[nH]2)cc1,,-13.7% [at 43.1 µM] (inactive)
CN(C)c1cc(N2CCCC(NC(=O)NCc3ccccc3)C2)ncn1 (centres undefined),,-4.58% (inactive)
OC(CNC1CCCc2ccccc21)COc1c(Cl)cccc1Cl (centres undefined),1.68 µM (active),
CCOC(=O)C1CCCN(C(=O)c2ccc3c(c2)N(Cc2ccccc2)C(=O)c2ccccc2S3(=O)=O)C1 (centres undefined),6.68 µM (active),
COc1cccc(NC(=O)Nc2cccc(C(=O)O)c2)c1,,27.9% (inactive)
CCOc1ccc(-c2nonc2NC(=O)c2ccc(C)cc2)cc1OCC,1.68 µM (active),
CCOC(=O)c1c(CN2CCN(CCO)CC2)n(-c2ccccc2)c2cc(Br)c(O)cc12,5.96 µM (active),
Cc1ccc(-c2cc3c(=O)n(CCNC(=O)c4cc(F)ccc4F)ccn3n2)c(C)c1,,-1.76% (inactive)
CN1CCOc2c(C(=O)NCCc3cnc[nH]3)cc(-c3ccc(N4CCOCC4)cc3)cc21,,-1.23% (inactive)
NC(=O)c1cccc(-c2ncc3c(n2)OCCN(Cc2ccc(F)cc2F)C3=O)c1,,-26% [at 43.1 µM] (inactive)
Oc1ccc(CN2CC(CNc3ccccc3)C3(C2)CN(c2ccccc2)C3)cc1 (centres undefined),0.611 µM (active),
Cc1cc(C)c(S(=O)(=O)Nc2cc(Cl)c3oc4c(c3c2)C(=O)CCC4)cc1C,,0.504% (inactive)
COc1ccc(NC(=O)CN(C)C(=O)c2oc3c(ccc4ccccc43)c2C)cc1,0.531 µM (active),
O=C1NC(=O)/C(=C\c2ccc(N3CCOCC3)o2)N1,9.44 µM (active),
Cn1cnc2ccc(-c3cccc(O)c3)nc2c1=O,6.11 µM (active),
OC[C@H]1CCN(Cc2ccc(-c3cccc(Cl)c3Cl)o2)C[C@@H]1O,,-7.08% (inactive)
COc1ccccc1-n1c(SCC(=O)NC(C)(C)C)nc(O)cc1=O,,12.2% (inactive)
O=C(NCc1ccco1)c1cc(-c2ccncc2)nc2ccccc12,5.96 µM (active),
O=C(Nc1nc2ccccc2n1Cc1ccccc1)c1ccc(COc2ccccc2[N+](=O)[O-])o1,16.8 µM (active),
